{
  "source": "ChEMBL document CHEMBL3433997",
  "about": "“St. Jude Leishmania screening dataset” (2016)",
  "data": [
    {"molecular_target": "Glucose transporter (Leishmania mexicana) (UniProt O61059)", "assay": "ST_JUDE_LEISH: Cytotoxicity at 2uM final concentration against transgenic Leishmania Mexicana promastigotes LmGT2 that are glucose transport deficient and complemented with the L. Mexicana glucose transporter 2. Activity is measured by DNA content using SYBR green in vitro", "type": "functional", "units": {"inhibition": "%"}, "values": [
      {"smiles": "O=C(NC1CCC(CCN2Cc3cccc(F)c3C2)CC1)c1cccc(-c2cccnc2)c1", "note": "(centres undefined)", "inhibition": -1.89},
      {"smiles": "COc1ccc2nccc(NCC3(O)CCC(NCc4ccc5c(n4)NC(=O)CS5)CC3)c2n1", "note": "(centres undefined)", "inhibition": 4.28},
      {"smiles": "CC(C)c1ccc2[nH]c(C(=O)NC3CCC(N4CCCc5ccc(C#N)cc5C4)CC3)cc2c1", "note": "(centres undefined)", "inhibition": 1.58},
      {"smiles": "Cc1cc(N2CCCC2)nc(Nc2ccc(NC(=O)Nc3ccccc3)cc2)n1", "inhibition": 3.63},
      {"smiles": "CC(C)(C)c1ccc(-c2nnc(N)nc2N)cc1", "inhibition": 0.09},
      {"smiles": "CCN1CCN(c2cc(C)c3cc(NC(=O)c4cccc(Cl)c4)ccc3n2)CC1", "inhibition": 8.84},
      {"smiles": "O=C(Nc1ccc(-c2ccc(-c3nc4ccccc4[nH]3)s2)cc1)c1ccncc1", "inhibition": 5.66},
      {"smiles": "O=C(c1cccc(-c2ccc(-c3nc4cc(C(F)(F)F)ccc4[nH]3)cc2)c1)N1CCCCC1CN1CCC(O)C1", "note": "(centres undefined)", "inhibition": 2.26},
      {"smiles": "O=C(C=Cc1ccc(Cl)c(Cl)c1)NCCCCCN1CCC(CCNC(=O)c2sc3ccccc3c2Cl)CC1", "inhibition": 8.75},
      {"smiles": "C=CCn1c(=N)c(C(=O)NCc2ccc(F)cc2)cc2c(=O)n3cccc(C)c3nc21", "inhibition": 2.22},
      {"smiles": "O=C(N[C@@H](Cc1ccccc1)[C@H](O)CNC1CCc2ccccc2C1)c1cc(C2CCCC2)cc(N2CCCC2=O)c1", "note": "(some centres undefined)", "inhibition": -4.47},
      {"smiles": "CCCCn1c(Sc2ccc(C#N)c([N+](=O)[O-])c2)nnc1-c1cccc(Cl)c1", "inhibition": 5.83},
      {"smiles": "CCOC(=O)C(=CNc1ccc(Cc2cnc(N)nc2N)cc1CC)C(=O)OCC", "inhibition": -3.12},
      {"smiles": "O=C(N[C@@H](Cc1ccccc1)C(=O)NC1CCCc2ccccc21)c1ccc(O)c(-c2cccc(C(F)(F)F)c2)c1", "note": "(some centres undefined)", "inhibition": -1.61},
      {"smiles": "O=c1cc(NCCCNCc2cn(S(=O)(=O)c3ccccc3)c3ccccc23)[nH]c2ccccc12", "inhibition": -0.88},
      {"smiles": "O=C(Nc1ccc(Cl)cc1)N[C@H]1CCN(CCCCCNC(=O)C2CC2c2ccc(Cl)c(Cl)c2)C1", "note": "(some centres undefined)", "inhibition": 8.02},
      {"smiles": "c1cncc(-c2cc(N3CCc4ccccc4C3)nc(-c3ccncc3)n2)c1", "inhibition": 4.28},
      {"smiles": "Cc1cc(=NN=Cc2cccc(Cl)c2)c2ccccc2[nH]1", "inhibition": 3.65},
      {"smiles": "N=C(N)Nc1ccc(OCCCCCOc2ccc(NC(=N)N)c(Cl)c2)cc1Cl", "inhibition": -2.62},
      {"smiles": "CCc1c[nH]c2c(N3CCCCS3(=O)=O)cc(C(=O)N[C@@H](Cc3ccccc3)[C@H](O)CNCc3cccc(OC)c3)cc12", "inhibition": -0.23},
      {"smiles": "COc1ccc(C2CCN(CCCCNC(=O)c3ccc(NC(=O)c4ccc(Cl)cc4)cc3)CC2)cc1Cl", "inhibition": 4.45},
      {"smiles": "O=C(Nc1ccccc1)N1CCC(CN2CCOC(c3ccccc3)(c3ccccc3)C2)CC1", "inhibition": 7.57},
      {"smiles": "COc1ccccc1N1CCN(CCCCN(C(=O)Nc2cccc(Cl)c2)C(=O)Nc2cccc(Cl)c2)CC1", "inhibition": 10.6},
      {"smiles": "Cc1cc(=O)c2cc(Oc3ccc(OC(F)(F)F)cc3)ccc2[nH]1", "inhibition": -1.19}
    ]}
  ]
}
